SMARCA2 activ: increases SMARCA2 function in MMTV reporter cells | MG213 cells, MMTV-luciferase reporter, dexamethasone, overnight | activation, % at 9.1 µM | 1% of 370,000 active | AID 652017; in the data active = activation above about 7.8%
PfM18AAP inh-1: PfM18AAP enzyme inhibition; recombinant PfM18AAP, H-Glu-NHMec fluorogenic cleavage; 1.2% of 290,000 active; inhibition, % at 7.35 µM;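 active = inhibition above the campaign mean inhibition over all tested compounds plus 3 SD, cut at about 28% in these data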
JMJD2C inh: human JMJD2C demethylase inhibition; Q9H3R0; GST-JMJD2C(1-420) H3K9me3 demethylation, DELFIA europium; inhibition, % at 2.35 µM; 0.069% of 330,000 active; AID 2099;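 active = more than half of a compound's replicate wells show inhibition beyond 50%, single wells judged on their own value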;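 also: signal counts dimethyl H3K9 product captured on neutravidin plate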
Exocytosis inh: blocks lytic granule exocytosis | TALL-104 LAMP-1 surface exposure, flow cytometry; cells stimulated with thapsigargin and PMA | inhibition, % at 10 µM | 0.66% of 360,000 active;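 active = inhibition above about 55%, limit read from the data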
ALR inh: inhibitors of human sulfhydryl oxidase ALR; P55789; purified ALR, DTT oxidation, H2O2 HRP-luminol luminescence; inhibition, % (no concentration beside the values); 3.8% of 290,000 active;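 active = mean replicate inhibition above about 79%, with every replicate also reaching it, limit read from the data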
Target sequence (P55789 whole entry, looked up): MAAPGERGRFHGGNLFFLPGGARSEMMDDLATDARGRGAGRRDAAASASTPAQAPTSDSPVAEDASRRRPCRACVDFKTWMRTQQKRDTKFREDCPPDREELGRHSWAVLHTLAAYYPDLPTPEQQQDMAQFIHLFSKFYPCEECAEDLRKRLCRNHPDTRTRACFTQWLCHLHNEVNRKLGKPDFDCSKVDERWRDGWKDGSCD
beta cell repl: induces beta-cell replication in MIN6 cells | MIN6 cells proliferation, ATPlite luminescence, 48 h; cells starved in 0.2% serum; 100% = growth in 10% serum | proliferation, % at 10 µM | 0.29% of 330,000 active;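 active = compounds whose signal lies at least 3.5 SD above the mean of all wells on their plate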
PfM18AAP inh-2: confirmation of Plasmodium falciparum M18 aspartyl aminopeptidase inhibitors; recombinant PfM18AAP, H-Glu-NHMec fluorogenic cleavage; shares compounds with PfM18AAP inh-1; 28% of 2,400 active; inhibition, % at 7.35 µM;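 active = mean inhibition over replicate wells above the hit cutoff set for the earlier primary screen, cut at about 29% in these data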
CTSL1 confirm: Cathepsin L (human) inhibition, confirmation; shares compounds with PfM18AAP inh-1; purified cathepsin L1, Z-Leu-Arg-MCA fluorescence; inhibition, % at 5.96 µM; 2,400 tested, under 10 active; AID 2178;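 active = average inhibition across replicates above the hit cutoff set in the earlier primary screen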
Hits are given with their value; . = inactive; / = no result shown. Rows were chosen to be rich in hits. Some 5.4% of all compounds tested hit in one or more screens of this group.

SMILES | SMARCA2 activ | PfM18AAP inh-1 | JMJD2C inh | Exocytosis inh | ALR inh | beta cell repl | PfM18AAP inh-2 | CTSL1 confirm
CC(=NNc1nc2ccccc2o1)c1ncccn1 | . | / | / | . | / | / | / | /
Oc1ccccc1C=NN1CCCCCC1 | . | / | / | . | / | / | / | /
Nn1c(Cc2cccc3ccccc23)nnc1SCc1ccccc1 | . | . | . | . | . | . | / | /
Oc1ccc(/C=N/N2CCCCC2)c(O)c1O | . | 48.1 | . | . | . | . | . | .
COc1cccc2cc(C(=O)Nc3ccccc3C)/c(=N/O)oc12 | . | 49 | . | . | . | . | . | .
NC(=O)c1cc(Cc2ccccc2)sc1NC(=O)c1ccco1 | . | 35 | . | . | . | . | . | .
COC(=O)C1CN(Cc2ccc(Cl)cc2)CCS(=O)(=O)N1Cc1cn(Cc2ccc(F)cc2)nn1 (configuration not stated) | . | / | / | / | / | / | / | /
O=C(CSc1ncn[nH]1)OCN1C(=O)c2ccccc2C1=O | . | 85 | . | . | . | . | 88 | .
COc1ccccc1-c1cccc2c3c([nH]c12)[C@@H]1C[C@H]2[C@@H](C(=O)N1CC3)[C@H](C)ON2C | . | / | / | / | / | / | / | /
CN1CCN(C(=S)c2ccc(N(C)C)cc2)CC1 | . | 39.6 | . | . | 98.9 | . | . | .
COc1ccc(CCN(Cc2cccs2)S(=O)(=O)c2ccc(C)s2)cc1OC | . | / | / | / | / | / | / | /
CC(=O)c1ccc(NC(=O)c2sc3nc(N4CCOCC4)c4c(c3c2N)CCCC4)cc1 | . | 43 | . | . | . | . | . | .
O=C(O)/C=C\C(=O)Nc1ccc(OC(F)F)cc1 | . | . | . | . | . | . | / | /
COc1cc(OC)cc(C(=O)/C=C2\Sc3ccccc3N2C)c1 | . | 46.7 | . | . | . | . | . | .
COc1ccc(S(=O)(=O)Nc2cc(SCC(=O)O)c(O)c3ccccc23)cc1 | . | 32.7 | . | . | . | . | . | .
COc1ccc(C(=O)/C=C2/Sc3cc4c(cc3N2C)OCO4)cc1 | . | 39.7 | . | . | / | . | . | .
O=C(COc1ccccc1)Nc1ncn[nH]1 | . | . | . | . | . | . | / | /
CCOc1ccc(C(=O)NCC(=O)Nc2ncccc2C)cc1OCC | . | / | . | . | . | . | / | /
CCN(CC)c1ccc2nc3c4ccccc4c(=O)cc-3oc2c1 | . | 38 | . | / | . | . | . | .
CCCCOCCCNC(=O)C[C@H]1C[C@@]2(C(=O)OC)C(=C[C@H](C3CCCC3)O[C@@H]2C)N(CCc2ccc(OC)c(OC)c2)C1=O | . | / | / | / | / | / | / | /
COC(=O)[C@]12C[C@H](CC(=O)N3CCN(C(=O)C4CC4)CC3)C(=O)N(Cc3ccccc3)C1=C[C@H](C(C)C)O[C@@H]2C1CC1 | . | / | / | / | / | / | / | /
Cc1c(NC(=S)N/N=C/c2ccc(O)cc2)c(=O)n(-c2ccccc2)n1C | . | 35 | . | . | 99 | . | . | .
O=C(Nn1cnnc1)c1cc2cc(Br)ccc2oc1=O | . | 34 | . | . | . | . | . | .
CCc1c(C)sc(NC(=O)/C=C/C(=O)O)c1C(N)=O | . | 33.6 | . | . | . | . | . | .
O=S(=O)(Nc1ccc(Cl)cc1)c1ccc(N2CCOCC2)c(NC(=S)NCCN2CCOCC2)c1 | . | 44.7 | . | . | . | . | . | .
SMILES | SMARCA2 activ | PfM18AAP inh-1 | JMJD2C inh | Exocytosis inh | ALR inh | beta cell repl | PfM18AAP inh-2 | CTSL1 confirm
CC1(Cc2ccc(C(F)(F)F)nc2)C(=O)Nc2cc(-c3ccccc3Cl)ccc21 (configuration not stated) | . | / | / | . | / | / | / | /
CCC(CC)CN1CCC(CN2C(=S)NC[C@@H]2Cc2ccccc2)CC1 | . | / | / | / | / | / | / | /
CCOC(=O)C1CCCN(C(=O)Cn2sc3nc(C)cc(C)c3c2=O)C1 (configuration not stated) | / | 59.2 | . | 84.4 | . | . | . | .
C/C(=N/Nc1nc(-c2ccccc2)cc(-c2ccc(F)cc2)n1)c1cccc(N)c1 | . | 36.0 | . | . | / | . | . | .
COC(=O)C1CN(Cc2ccc(F)cc2)CCS(=O)(=O)N1Cc1ccc(C(F)(F)F)cc1 (configuration not stated) | . | / | / | / | / | / | / | /
Cc1cccnc1Nc1nc(-c2ccc(O)cc2)cs1 | . | 34 | . | . | . | . | 30 | .
CCN(C(=O)CN1CCN(c2ccc(O)cc2)CC1)c1c(N)n(Cc2ccccc2)c(=O)[nH]c1=O | . | 35 | . | . | / | . | . | .
CCOc1cc(N2CCOCC2)c(OCC)cc1NC(=O)CSc1ncn[nH]1 | . | 49 | . | . | . | . | . | .

Source: PubChem
